# Laboratory results reported in PubChem BioAssay AID463173 (ICCB-Longwood Screening Facility, Harvard Medical School, 2010).
# About 4,300 (8.3%) of roughly 52,000 compounds were called active. Only a selection was taken, and actives are over-represented in it overall. Values without a mark were called inactive. Rule as the data show it: active = survival mostly below about 52% (no sharp cut-off); inactive = mostly above about 56%.
# Test system: DeltatarO mutant
# Experiment: S. aureus survival, RN4220 and DeltatarO strains – OD600, teichoic acid synthesis inhibitors, primary screen (AID 463173)
# Details: S. aureus RN4220 wild type/DeltatarO growth, OD600, 18 h, stronger effect = lower value, screened at 18.75 µg/mL (by protocol)
row,Compound,survival
1,CCC1Oc2ccc(C)cc2N(CC(=O)NCc2ccc(F)cc2)C1=O (stereo not given),70%
2,COc1ccc(CNC(=O)c2c(O)nc3cc(C)ccn3c2=O)cc1,78%
3,Cc1oc2cc3oc(=O)c(CC(=O)N4CCCCC4)c(C)c3cc2c1C,73%
4,CCOCCCNC(=O)C(c1ccccc1)N(Cc1ccc2c(c1)OCO2)C(=O)c1ccc(NC(C)=O)cc1 (stereo not given),51%
5,CCc1ccc(CNC(=O)c2cnc(N3CCCCC3)c3ccccc23)cc1,94%
6,CCCCn1c(NCc2ccc(OC)cc2O)nc2ccccc21,66%
7,COc1ccc(C(=O)Nc2nc3c(s2)CCc2cc(OC)ccc2-3)cc1,35% (active)
8,O=C(CSc1oc(-c2ccccc2)nc1S(=O)(=O)c1ccccc1)c1ccccc1,148%
9,CCc1c(CN2CCN(c3cccc(C)c3C)CC2)csc1C,76%
10,COc1cc(C2c3c(oc4ccccc4c3=O)C(=O)N2c2nnc(C(C)C)s2)cc(OC)c1OC (stereo not given),63%
11,Cc1cccc(Nc2nc(Nc3cccc(C)c3)nc(N3CCOCC3)n2)c1,1% (active)
12,CC(=O)c1ccc(NC(=O)CSc2nc(C3CCCC3)nc3c2c(=O)n(C)c(=O)n3C)cc1,78%
13,Cc1noc(-c2ccc(-c3noc(-c4ccc(Cl)cc4)n3)cc2)n1,66%
14,O=C(NCCc1ccc(Cl)cc1)c1ccc2c(c1)N(Cc1ccccc1F)C(=O)c1ccccc1S2(=O)=O,79%
15,O=C(CSc1nnc2scc(-c3ccc(Cl)cc3)n12)Nc1ccc(F)cc1,57%
16,COc1ccc(NC(=O)Cn2cnc3sc(C)c(S(=O)(=O)N4CCN(C)CC4)c3c2=O)cc1OC,167%
17,COC(=O)C1=CN(CCCN2CCCC2=O)C=C(C(=O)OC)C1c1cccs1,77%
18,CCn1c(C)c(C2N3CC4(C)CN2CC(CC)(C3)C4=O)c2ccccc21 (stereo not given),108%
19,CCOC(=O)c1[nH]c(C)c(CCC(=O)NCc2ccc(OC(C)C)cc2)c1C,80%
20,CCc1ccccc1NC(=O)c1noc2c1CC(C(C)(C)C)CC2 (stereo not given),-6% (active)
21,COC(=O)c1ccc(NC(=O)CN2CCCN(Cc3ccc(Cl)cc3)S2(=O)=O)cc1,94%
22,COc1ccc(-n2c(=O)c3c4c(sc3n(Cc3ccccc3)c2=O)CN(C(C)=O)CC4)cc1OC,67%
23,COc1cccc(CN2C(=O)C3(SCC(=O)N3c3ccc(C)c(Cl)c3)c3ccccc32)c1 (stereo not given),52% (active)
24,CCOc1cccc(OCCCn2c(-c3ccc(Br)cc3)nc3ccccc3c2=O)c1,64%
25,O=C(O)c1ccc(-c2nc3ccccc3[nH]2)cc1,86%
26,CCc1ccc(NC(=O)N2CC=C(c3c[nH]c4ccccc34)CC2)cc1,39% (active)
27,Cc1cc(/C=C(\C#N)C(=O)N2CCc3ccccc3C2)c(C)n1C,87%
28,COc1ccc(OC)c(NC(=O)Cn2nc3c(cc2=O)CCCC3)c1,57%
29,COc1ccc2c(c1)N(C)/C(=C1/SC(=Nc3ccc(C)cc3)N(C)C1=O)S2,102%
30,Cc1ccc(-c2csc(=Nc3ccccc3)n2CCCO)cc1,5% (active)
